M18AAP inhibitor: PfM18AAP enzyme inhibition. recombinant PfM18AAP, H-Glu-NHMec fluorogenic cleavage. inhibition, % at 7.35 µM. 290,000 compounds, 1.2% hits;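 active = inhibition above the campaign mean inhibition over all tested compounds plus 3 SD, cut at about 28% in these data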
CaV13 FRET inh: Disruptors of the CACNA1D IQ motif to Ca2+-dependent inactivation inhibitor domain association, primary screening, Förster resonance energy transfer in intact living … | HEK cells, CFP/YFP FRET ICDI-IQ, plate reader, 10 min; percent FRET-ratio fall versus neutral wells | inhibition, % at 12.3 µM | 340,000 compounds, 0.098% hits;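 active = mean replicate inhibition of at least 30% and at least 1% of replicates passing that level; inconclusive = only one of the two criteria is met; inactive = neither criterion is met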
ALR inh: human ALR oxidase inhibition via reduced H2O2; P55789; purified ALR, DTT oxidation, H2O2 HRP-luminol luminescence; inhibition, % (no concentration beside the values); 290,000 compounds, 3.8% hits;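 active = mean replicate inhibition above about 79%, with every replicate also reaching it, limit read from the data; inconclusive = only one of the two criteria met; inactive = mean below limit and not every replicate reaching it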
Target sequence (P55789 whole entry, looked up): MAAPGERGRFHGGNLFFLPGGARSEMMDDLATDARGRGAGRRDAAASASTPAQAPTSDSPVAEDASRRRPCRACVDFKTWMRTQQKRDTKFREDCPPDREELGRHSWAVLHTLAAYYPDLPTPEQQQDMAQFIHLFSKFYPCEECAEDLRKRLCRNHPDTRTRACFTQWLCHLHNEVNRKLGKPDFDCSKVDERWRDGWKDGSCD
IDE cell inh: inhibitors of human insulin-degrading enzyme in cells | inhibition, % at 5.59 µM | HEK cells, FAbetaB cleavage, fluorescence polarization | P14735 | 320,000 compounds, 0.41% hits | AID 434962;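 active = percent inhibition above the average of all tested compounds plus 3 SD, set per screening campaign, cut at about 16% in these data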;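 note: IDE supplied by intact live HEK cells; FP after avidin binding of uncleaved biotin substrate so inhibition keeps polarization high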
PolyA inh: blocks polyadenylation in yeast reporter cells; S. cerevisiae SKY197-pL101 polyadenylation reporter, beta-gal luminescence; efflux-impaired pdr1/pdr3 knockout yeast; score 100 = 6 SD above DMSO; activity score, % at 12 µM; 300,000 compounds, 0.02% hits; AID 1875;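 active = lowest replicate activity score at least 50, where 100 means six control SD above control mean; inconclusive = lowest score under 50 but half or more replicates reach 50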;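 note: yeast exposed to compound for 9 h at 30 °C; higher score means more reporter readthrough which indicates perturbed polyadenylation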
IDE cell activ: boosts human insulin-degrading enzyme activity in HEK cells. P14735. 340,000 compounds, 0.073% hits. FAbeta-B cleavage, fluorescence polarization; 0% vehicle, 100% cell-free pure enzyme wells. activation, % at 5.96 µM. AID 493087;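 active = activation above the mean of all tested compounds plus 3 SD, set per screening campaign, cut at about 17% in these data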
Numbers stand for hits; i = inactive; ? = inconclusive; nt = no result given. Sampled rows, rich in hits. Any-hit rate of the full collection: about 4.1%.

SMILES	M18AAP inhibitor	CaV13 FRET inh	ALR inh	IDE cell inh	PolyA inh	IDE cell activ
COc1ccc(CCNC(=O)CSC2=NS(=O)(=O)c3cc(F)ccc3N2)cc1OC	nt	i	nt	nt	nt	nt
CC(C(=O)N(C)C1CCS(=O)(=O)C1)N1C(=O)/C(=C/c2ccc(F)cc2)SC1=S (centres undefined)	i	i	i	i	i	i
O=C1c2cccc3c([N+](=O)[O-])ccc(c23)C(=O)N1c1nccs1	i	i	i	22.9	i	i
COc1ccc(NC2c3ccccc3C(=O)N2c2cccnc2)cc1 (centres undefined)	i	i	88	i	?	i
Cc1c(C(=O)NCc2ccc(Cl)c(Cl)c2)sc(=O)n1Cc1cccc(F)c1	nt	39	nt	nt	nt	nt
C/C(=N\Nc1cccc2cccnc12)c1ccccn1	i	i	90	i	i	i
COc1ccc(C(C2C(=O)CC(C)(C)CC2=O)C2C(=O)CC(C)(C)CC2=O)cc1COCC(F)(F)F	i	i	98.6	i	i	i
COCCNC(=S)N(C)[C@H]1C[C@H]2c3[nH]c4cccc(-c5ccccc5)c4c3CCN2C(=O)[C@H]1[C@H](C)O	nt	i	nt	nt	nt	nt
C=CCOC(=O)C1C(=O)CC(C)(O)C(C(=O)OCC=C)C1c1ccc(N(C)C)cc1 (centres undefined)	i	i	i	i	i	i
O=C(CNC(=O)COc1ccccc1)NCc1cccnc1	i	i	i	i	i	i
CC(C)(C)c1ccc(/C=N/Nc2cccc(C(=O)O)c2)cc1	30	i	i	i	i	i
Nc1ccc2nc[nH]c2c1	i	i	99	i	i	i
S=c1[nH]nc(-c2n[nH]c3c2CCC3)n1/N=C/C=C/c1ccco1	i	i	97.5	i	i	nt
COc1ccc(/C=N/NC(=O)c2cc[n+]([O-])cc2)cc1O	i	i	99	i	i	i
O=S(=O)(Nc1ccncc1Cl)c1ccc2ccccc2c1	i	i	i	i	i	i
CCCn1c(NCc2ccc3c(c2)OCO3)nc2ccccc21	i	i	96	i	i	i
COc1ccc(C(=O)Oc2cc(N)n(S(=O)(=O)c3ccccc3)n2)cc1	i	96.7	i	i	i	i
C=CCn1c(C)cc(C(=O)COC(=O)c2ccc(N)c([N+](=O)[O-])c2)c1C	i	i	i	i	i	i
C/C(=N/NC(=O)C(=O)N/N=C(/C)c1ccccc1)c1ccccc1	i	i	i	i	i	nt
O=S(=O)(c1cccc(-c2nnc(SCc3nc4ccccc4s3)o2)c1)N1CCOCC1	i	nt	98	i	i	i
Cc1ccc(NC(=O)CC2SC(=O)N(c3ccccc3)C2=O)cc1 (centres undefined)	i	i	98.4	i	i	i
COc1cc(CNc2ncc(-c3ccc(Br)cc3)n2C)cc(OC)c1O	i	i	85.6	i	i	i
CC(=O)Oc1ccc(C(=O)Nc2cc(C)on2)cc1	i	55.9	i	i	i	i
O=C(O)c1cccc(O)c1O	nt	i	i	i	i	i
C[C@H](O)[C@@H]1C(=O)N2CCc3c([nH]c4c(-c5ccccc5)cccc34)[C@@H]2C[C@@H]1N(C)CC1CCCCC1	nt	i	nt	nt	nt	nt
SMILES	M18AAP inhibitor	CaV13 FRET inh	ALR inh	IDE cell inh	PolyA inh	IDE cell activ
COc1cc(-c2nc(-c3ccccc3)c(-c3cccs3)[nH]2)cc(OC)c1O	i	i	98.0	i	i	i
Cc1cc(C)c2oc(=O)cc(CN3CCOCC3)c2c1	i	i	i	i	i	i
O=C(/C=C/c1ccco1)Nc1sc2c(c1C(=O)O)CCC2	i	i	97.6	i	i	i
Cc1cc(C(=O)NN=C2CCCCC2)c2ccccc2n1	i	i	84	i	nt	i
COc1cccc(N2CCN(S(=O)(=O)c3cn(C)cn3)CC2)c1	i	i	96	i	i	i
CC(C)CCN1CCN(C2CSCCSC2)CC1CCO (centres undefined)	i	i	i	i	i	i
CC(C)c1c(O)nc(SCC(=O)N2CCOCC2)[nH]c1=O	i	i	96	i	i	i
Cc1cccn2c(=O)c3cc(C(=O)NCCN4CCOCC4)c(=N)n(CCN4CCOCC4)c3nc12	i	i	i	i	i	i
O=C(O)c1ccc(NCc2ccc(Br)cc2)cc1	i	i	i	i	i	i

Bioassay records: PubChem, several laboratories
